An excerpt weighted towards active compounds, which were near 2.8% of everything screened.
TGFb inhibitor – qHTS for Inhibitors of TGF-b. HepG2 CAGA-GFP TGF-b/SMAD3 reporter, GFP fluorescence, 18 h; TGF-beta stimulated, 500 pg/mL final. Potency, µM (series often up to 46.1 µM), without a hit: top-dose activity, negative = inhibition, most hits filed as inhibitors. 1.2% of 410,000 active. AID 588855, 2011; also: potency is read from the fitted curve at half-maximal effect; % is scaled to controls: 0 for no effect and ±100 for the full control effect; nearly all actives have a fitted effect of over 65% in size
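Smad-responsive CAGA-GFP expression was quantified in HEPG2 cells exposed to compounds and 500 pg/mL final TGF-beta for 18 h at 37 degrees C; unstimulated wells defined full inhibition.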
Six1-Eya2 inh – qHTS Assay for Inhibitors of the Six1/Eya2 Interaction; AlphaScreen GST-Six1/His-Eya2 binding, biochemical; hits give low values; 0.56% of 360,000 active; activity change, % (no concentration beside the values); in the data active = activity change below about -65%; inconclusive = mostly about -30% to -63%; also: % is scaled to controls: 0 for no effect and ±100 for the full control effect
Target sequence (O00167 whole entry, looked up): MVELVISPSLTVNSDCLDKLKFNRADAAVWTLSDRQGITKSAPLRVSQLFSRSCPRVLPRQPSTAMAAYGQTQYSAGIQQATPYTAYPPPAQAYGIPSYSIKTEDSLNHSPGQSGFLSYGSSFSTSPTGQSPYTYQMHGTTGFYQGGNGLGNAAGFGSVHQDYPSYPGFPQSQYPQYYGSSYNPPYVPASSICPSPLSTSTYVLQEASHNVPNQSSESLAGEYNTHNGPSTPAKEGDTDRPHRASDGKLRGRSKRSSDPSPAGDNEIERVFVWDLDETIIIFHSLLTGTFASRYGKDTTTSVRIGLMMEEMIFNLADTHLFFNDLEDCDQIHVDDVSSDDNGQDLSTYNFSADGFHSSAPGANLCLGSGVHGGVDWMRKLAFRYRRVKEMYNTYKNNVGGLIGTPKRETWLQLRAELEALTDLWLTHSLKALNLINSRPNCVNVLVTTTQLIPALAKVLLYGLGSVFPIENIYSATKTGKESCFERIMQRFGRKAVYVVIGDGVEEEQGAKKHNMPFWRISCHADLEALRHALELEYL
Target sequence (Q15475 whole entry, looked up): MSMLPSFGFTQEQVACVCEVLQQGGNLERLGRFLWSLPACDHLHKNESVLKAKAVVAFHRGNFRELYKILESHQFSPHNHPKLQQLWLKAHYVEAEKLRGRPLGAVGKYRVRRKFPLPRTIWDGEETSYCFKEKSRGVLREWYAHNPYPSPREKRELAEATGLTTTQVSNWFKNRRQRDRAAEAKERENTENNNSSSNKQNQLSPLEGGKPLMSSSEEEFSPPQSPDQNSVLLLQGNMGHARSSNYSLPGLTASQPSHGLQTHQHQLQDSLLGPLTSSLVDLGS
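AlphaScreen luminescence read after one hour at 37 °C in darkness. Pin-transferred compounds met GST-Six1 and His-Eya2 protein (5X stock 250 nM/500 nM) plus glutathione donor and Ni-chelate acceptor beads (5X, 50 ug/mL).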
ATXN viability – Viability Counterscreen for Primary qHTS for Inhibitors of ATXN expression; Potency, µM (highest dose often 56.7 µM), most hits filed as cytotoxic; 0.49% of 400,000 active; S2 cells (HEK-293 line with an ATXN2-luciferase reporter) viability, CellTiter-Fluor protease fluorescence, 24 h; also: potency is read from the fitted curve at half-maximal effect; nearly all actives have a fitted effect of over 40% in size
CtBP-E1A blk – qHTS Assay for Inhibitors of the CtBP/E1A Interaction; CtBP / adenovirus E1A interaction (AlphaScreen); AlphaScreen GST-E1A/His-CtBP binding, 1536-well; hits give low values; activity change, % (concentration not given with the values); 0.49% of 340,000 active; in the data active = activity change below about -65%; inconclusive = mostly about -30% to -63%; also: % is scaled to controls: 0 for no effect and ±100 for the full control effect
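Protein mix (5X: 125 nM each GST-E1A, His-CtBP) was incubated with pinned compound 2 h at 37 deg C in dark, in 50 mM Tris pH 8.0 buffer with 300 mM NaCl. Glutathione donor and nickel acceptor beads followed; AlphaScreen signal read after 1 h.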
ATXN2 expr inh – Primary qHTS for Inhibitors of ATXN expression; HEK-293 ATXN2-luciferase reporter, luminescence, 24 h; Potency, µM (titrated, usually from 57 µM), for the others: at the top dose activity change, negative = inhibition, hits mostly inhibitors; 0.72% of 360,000 active; also: potency is read from the fitted curve at half-maximal effect; % is scaled to controls: 0 for no effect and ±100 for the full control effect; nearly all actives have a fitted effect of over 55% in size
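qHTS (up to 57 uM final) was run with 24 h compound exposure of reporter cells at 37 °C. Each well was multiplexed: SteadyGlo luminescence measured ATXN2-luciferase expression after a fluorogenic Gly-Phe-AFC viability readout (25 uM final).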
HepG2 viability – qHTS for Inhibitors of TGF-b: Cytotox Counterscreen; HepG2 CAGA-GFP viability, ATP luminescence, 18 h; Potency, µM (titrated, usually from 46.1 µM), for the others: at the highest dose activity change, negative = cytotoxicity, usual class: cytotoxic; 0.76% of 410,000 active; also: potency is read from the fitted curve at half-maximal effect
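CellTiter-Glo luminescence gave cytotoxicity after 18 hours at 37 degrees C. The cells were HepG2 CAGA-GFP in 1% FBS DMEM, stimulated with 500 pg/mL TGF-beta after compound addition. %Activity was normalised to no-cell wells (complete cell-killing) and DMSO (no toxicity), and curves were fitted and classified.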
Numbers without * were called inactive; i = inactive; ? = inconclusive; / = not tested or not shown; ! = not active in a repeat. Unless noted, calls follow the shape of the dose curve; as a rule, active = well fitted curve in the direction sought with a large enough effect; inconclusive = small, poorly fitted or top-dose-only effect, or another doubt; inactive = no such curve, though single readings can be large; an effect the other way counts as inactive or inconclusive.

SMILES	TGFb inhibitor	Six1-Eya2 inh	ATXN viability	CtBP-E1A blk	ATXN2 expr inh	HepG2 viability
COc1ccc(CCNC(=O)c2cnc3ccc(C)cn3c2=O)cc1OC	-7%	/	i	/	-3%	0%
Cc1ccnc2c(O)cccc12	3.5µM*	/	/	/	/	4µM*
O=C(N/N=C/c1ccccc1O)c1ccc2c(c1)OCO2	-26%	?	i	-78*	?	-13%
CCCCCCN1C[C@@H](O)[C@H](n2cc(COC(=O)c3ccccc3)nn2)C[C@@H]1c1ccc(OC)cc1	-20%	-2	i	-8	5%	-38%
CCCS(=O)(=O)N1CC(=O)N(c2ccc(C)cc2C)C(C)(C(=O)NC2CCCCCC2)C1 (configuration not stated)	0%	/	/	/	/	-1%
N#CC(C#N)=NNc1ccc2cn[nH]c2c1	?	-26	16µM*	-21	?	-28%
c1ccc(Nc2ccccc2)cc1	3%	15	i	10	5%	16%
Cc1cc(C(=O)CCl)c(C)n1Cc1ccco1	?	-3	25µM*	3	?	-26%
CCOc1cc(/C=C2\CCC/C(=C\c3cc(Cl)c(O)c(OCC)c3)C2=O)cc(Cl)c1O	5µM*	3	16µM*	0	8.9µM*	7.9µM*
COc1ccccc1NC(=O)C1=C(C)Nc2nc(SCc3ccccc3Cl)nn2C1c1ccccn1 (configuration not stated)	1%	/	i	/	11%	-7%
CCN(CC)c1ccc(NC(=O)c2c(C)nn(-c3ccc(F)cc3)c2-n2cccc2)c(C)c1	?	/	?	/	?	-29%
CCOC(=O)C1CCN(S(=O)(=O)c2cc(-c3cc(C)no3)ccc2OC)CC1	-24%	/	/	/	/	-20%
COc1ccccc1C(C[N+](=O)[O-])c1c(N)n(C)c(=O)n(C)c1=O (configuration not stated)	7.1µM*	21	/	/	/	10µM*
Cc1[nH]n(-c2ccccc2)c(=O)c1/C=N/NC(=O)c1cccc([N+](=O)[O-])c1	?	?	?	?	14µM*	-67%
S=C(NC1CCCCCC1)NC1CCCC1	-8%	3	i	-5	/	-4%
CCc1c(C)sc(NC(=O)c2cc(-c3cc(OC)ccc3OC)on2)c1C#N	2%	2	/	7	14µM*	2%
Cc1ccccc1C(=O)NCCc1csc(-c2ccc(C(F)(F)F)cc2)n1	0%	/	/	/	/	-1%
Cc1onc(-c2c(F)cccc2Cl)c1C(=O)c1ccccc1O	-5%	29	i	7	-16%	5.6µM*
CCOc1ccc(CCNC(=O)c2c(C)oc3ncn(CC(C)C)c(=O)c23)cc1OCC	-9%	/	i	/	5%	-25%
Cc1ccc(-c2ccc(CN3C(CC(C)C)C(=O)N(Cc4cn(CCC5OCCCO5)nn4)CCS3(=O)=O)cc2)cc1 (configuration not stated)	?	-8	/	0	28µM*	-57%
COc1ccc(-c2ccc(C(C)=O)cc2)cc1C1C2C=CCCC2(C)C(=O)N1Cc1ccccc1 (configuration not stated)	-33%	/	/	/	/	-3%
COc1ccc2cc(S(=O)(=O)c3ccccc3F)c(=O)oc2c1	-55%	/	i	/	?	2%
COc1ccc(Sc2nnc(Cc3ccccc3)c3ccccc23)cc1	-18%	-1	i	-9	?	23%
CC(=O)N1CCc2c(sc(NC(=O)Cc3ccc(F)cc3)c2C#N)C1	4%	16	i	/	/	-18%
O=C(CN1C(=O)COc2ccc(S(=O)(=O)N3CCCCC3)cc21)NCc1ccc(Cl)cc1	?	24	i	3	-14%	3%
SMILES	TGFb inhibitor	Six1-Eya2 inh	ATXN viability	CtBP-E1A blk	ATXN2 expr inh	HepG2 viability
Cc1ccc(-c2nnc(Nc3ccc(O)cc3)c3ccccc23)cc1S(=O)(=O)N1CCN(C)CC1	10µM*	/	?	/	?	-21%
CC(=O)OC[C@H]1O[C@@](COC(C)=O)(O[C@H]2O[C@H](COC(C)=O)[C@@H](OC(C)=O)[C@H](OC(C)=O)[C@H]2OC(C)=O)[C@@H](OC(C)=O)[C@@H]1OC(C)=O	/	/	i	/	9%	/
CCOC(=O)CSc1cccc2cccnc12	?	-89*	?	-92*	20µM*	8.9µM*
CC(C)(CNC(=O)c1cnn(-c2nccc(-c3cccs3)n2)c1C1CC1)N1CCOCC1	/	/	i	/	/	/
N#CC(=C(O)COC(=O)CCC1CCCCC1)c1nc2ccccc2[nH]1	-5%	-5	/	-3	20µM*	16%
Cc1ccccc1-c1nc(CNC(=O)Nc2ccccc2)c(C)o1	1%	/	?	/	-21%	-16%
O=C(Nc1cnn(Cc2ccc(F)cc2)c1)C(c1ccccc1)c1ccccc1	13µM*	-11	i	2	-29%	-5%
CCc1cccc(CC)c1NC(=O)Cn1nnc2sc(-c3ccccc3)cc2c1=O	1%	/	i	/	6%	2%
Cc1nc2c(OCc3ccc(C(F)(F)F)cc3)cccn2c1N(C)CC1CC1	11µM*	-11	22µM*	-3	35µM*	10µM*
Cn1cc(S(=O)(=O)N2CCCC2)cc1C(=O)NCc1ccccc1	2%	2	?	1	-11%	-6%
COc1ccc(Cl)cc1S(=O)(=O)Nc1ccc2c(c1)n(C)c(=O)n2C	-19%	10	i	-3	48%	20µM*!
COc1ccc(Nc2oc(COc3ccc(Cl)cc3)nc2C#N)cc1	-26%	-5	?	-5	14µM*	-20%
COc1cc(/C=N/N=C(N)N)ccc1OCc1ccc(Cl)cc1	?	-5	i	-12	?	10µM*
O=C(N/N=C/c1cc(Br)ccc1O)C(c1ccncc1)N1CCOCC1 (configuration not stated)	?	-89*	i	14	?	22%
CN(C)C(=O)CNC(=O)Cc1ccccc1	/	/	i	/	3%	/
COc1ccc(Cn2c(SCc3ccc(C(=O)NC4CCCCC4)cc3)nc3ccncc32)cc1	13µM*	/	i	/	?	-32%
OC[C@@H]1CN(Cc2ccc(-c3ccccc3)cc2)C[C@H](n2cnc3c(NC4CCC4)ncnc32)O1	?	-7	18µM*	-10	?	-19%
CC(C)(C)n1ncc2c(=O)n(Cc3cc(F)ccc3Cl)cnc21	-3%	/	/	/	/	-1%
